The sample as a whole holds a higher share of hits than the screen did.
Dicer inh: blocks human Dicer maturation of pre-miR-21; cat-ELCCA pre-miR-21 Dicer processing, chemiluminescence; stronger effect = higher value; Q9UPY3; 6% of 47,000 active; z-score at 25 µM; AID 1347074; in the data active = z-score above about 3, passing the limit was not always enough;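 note: plate controls were vehicle for no effect and no enzyme for full effect; higher signal means more uncleaved substrate so more Dicer inhibition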
Target sequence (Q9UPY3 whole entry, looked up): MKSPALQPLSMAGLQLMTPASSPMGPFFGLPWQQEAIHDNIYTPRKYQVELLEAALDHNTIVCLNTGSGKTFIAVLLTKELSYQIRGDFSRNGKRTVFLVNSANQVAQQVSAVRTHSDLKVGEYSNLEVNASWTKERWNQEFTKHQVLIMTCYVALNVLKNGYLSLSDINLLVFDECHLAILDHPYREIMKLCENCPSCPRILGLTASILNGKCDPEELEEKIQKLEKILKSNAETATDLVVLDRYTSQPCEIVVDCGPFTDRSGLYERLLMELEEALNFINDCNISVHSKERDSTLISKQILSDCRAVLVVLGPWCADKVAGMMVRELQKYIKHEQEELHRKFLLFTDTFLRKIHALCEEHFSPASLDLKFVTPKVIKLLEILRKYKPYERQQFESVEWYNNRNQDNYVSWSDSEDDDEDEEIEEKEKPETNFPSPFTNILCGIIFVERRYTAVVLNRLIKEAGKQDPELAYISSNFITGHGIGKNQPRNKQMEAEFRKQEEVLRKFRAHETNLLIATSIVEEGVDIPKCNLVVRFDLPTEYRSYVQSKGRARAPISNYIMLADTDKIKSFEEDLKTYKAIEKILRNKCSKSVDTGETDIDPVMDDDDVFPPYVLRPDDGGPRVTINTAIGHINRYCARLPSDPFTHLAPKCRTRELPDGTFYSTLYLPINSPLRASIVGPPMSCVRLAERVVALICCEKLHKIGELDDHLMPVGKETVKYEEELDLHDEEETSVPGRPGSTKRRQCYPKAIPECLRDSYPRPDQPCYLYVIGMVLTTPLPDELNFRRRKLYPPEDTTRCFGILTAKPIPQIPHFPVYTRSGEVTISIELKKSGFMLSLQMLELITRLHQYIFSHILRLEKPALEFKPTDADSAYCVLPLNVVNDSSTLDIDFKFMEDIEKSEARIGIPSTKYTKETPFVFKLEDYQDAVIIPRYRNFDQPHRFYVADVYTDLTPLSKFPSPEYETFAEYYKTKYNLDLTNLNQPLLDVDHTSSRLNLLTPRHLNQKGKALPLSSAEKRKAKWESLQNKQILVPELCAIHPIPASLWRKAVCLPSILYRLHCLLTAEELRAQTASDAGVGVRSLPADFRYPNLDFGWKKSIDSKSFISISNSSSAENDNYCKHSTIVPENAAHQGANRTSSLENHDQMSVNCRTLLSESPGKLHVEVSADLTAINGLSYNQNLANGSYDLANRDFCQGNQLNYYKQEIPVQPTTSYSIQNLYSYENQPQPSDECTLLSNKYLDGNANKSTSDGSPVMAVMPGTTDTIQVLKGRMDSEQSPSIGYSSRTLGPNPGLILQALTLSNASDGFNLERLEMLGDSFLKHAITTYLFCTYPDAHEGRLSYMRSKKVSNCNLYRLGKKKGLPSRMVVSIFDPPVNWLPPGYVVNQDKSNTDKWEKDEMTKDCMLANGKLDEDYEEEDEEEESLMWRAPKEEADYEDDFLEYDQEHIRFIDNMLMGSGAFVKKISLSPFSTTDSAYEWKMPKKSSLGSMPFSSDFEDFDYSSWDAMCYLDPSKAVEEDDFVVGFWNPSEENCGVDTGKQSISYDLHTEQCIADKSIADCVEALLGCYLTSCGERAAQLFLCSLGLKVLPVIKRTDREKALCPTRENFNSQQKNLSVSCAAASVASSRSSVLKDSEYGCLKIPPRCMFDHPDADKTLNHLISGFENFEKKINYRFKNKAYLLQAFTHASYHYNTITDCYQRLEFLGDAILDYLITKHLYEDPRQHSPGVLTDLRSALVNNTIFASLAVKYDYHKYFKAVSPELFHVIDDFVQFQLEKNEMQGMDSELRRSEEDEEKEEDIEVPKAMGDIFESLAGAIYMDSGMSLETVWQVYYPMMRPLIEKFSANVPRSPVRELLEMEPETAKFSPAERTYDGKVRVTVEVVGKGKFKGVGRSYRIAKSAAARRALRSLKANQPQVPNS
Active calls of the source: *.

SMILES	Dicer inh
O=C(C1c2ccccc2Oc2ccccc21)N1CCCC1	4*
O=C(O)C1=CS[C@@H]2/C(=C\c3cnc4n3CCOC4)C(=O)N12	-0.23
Cc1ccsc1CNC(C)(C)CO	-0.89
c1ccc(CN2CCN(Cc3ccccn3)CC2)cc1	0.53
N#Cc1c(F)ccc(NC(=O)Nc2ccc(Cl)cc2)c1F	-0.58
COc1ccc(/C=C2N=C(/C=C/c3ccccc3)OC/2=O)cc1	4.4*
Cc1cc(C)c(C#N)c(Nc2ccc(Br)cc2)n1	1.8
Cc1ccc(S(=O)(=O)Nc2ccc(C)cc2NS(=O)(=O)c2ccc(F)cc2)cc1	4.6*
N#C/C(=N\Nc1ccc(C(F)(F)F)cc1)C(=O)C1CC1	0.92
O=C(O)CCC(=O)NCC(=O)c1ccc(OC(F)F)cc1	-0.5
CCOC(=O)c1oc2nc(-c3ccccc3)cc(-c3ccccc3)c2c1N	-2.3
O=C(NNC1=NCCN1Cc1ccccc1)c1ccccc1	-0.2
CCOC(=O)C1(C(F)(F)F)N=C(N(CC)CC)Oc2c1c(C)nn2-c1ccccc1 (configuration not stated)	-0.63
O=[N+]([O-])c1c(Nc2cccc(C(F)(F)F)c2)ncnc1Nc1cccc(C(F)(F)F)c1	-0.15
O=C1/C(=C\c2ccc(Cl)c(Cl)c2)SC(=S)N1c1ccc(F)c(F)c1	0.62
Nc1c(-c2ccc(Cl)cc2)cnn1-c1ncc(C(F)(F)F)cc1Cl	1.1
Cc1nc(-c2nc(-c3c(C(=O)N/N=C/c4cccs4)noc3C)cs2)cs1	0.34
Cc1c(CNC(=O)c2nn3c(c2Cl)NC(c2cccs2)CC3C(F)(F)F)cnn1C (configuration not stated)	1.2
CN1C(=O)c2cccc3c(S(=O)(=O)Nc4ccc(C(=O)O)cc4)ccc1c23	0.11
Cc1nc(N2CCN(c3cccc(Cl)c3)CC2)nc2c1C(=O)CC(c1ccco1)C2 (configuration not stated)	3*
CCCCC(=O)Nc1nc2ccccc2s1	-0.22
Cc1ccsc1/C=C/c1noc(-c2ccccc2O)n1	3.3*
CC(C)c1ccccc1NC(=S)NCCO	0
CCOc1ccc(C2CC(=O)NC(SCC)=C2C#N)cc1 (configuration not stated)	1.9
Clc1ccc(C2Nc3ccccc3-c3nc4ccccc4n32)cc1 (configuration not stated)	0.78
SMILES	Dicer inh
CSc1cccc(NC(=S)Nc2cc3c(c(N)c2C)C(C)(C)CC3(C)C)c1	0.78
CCCc1ccc(C(=O)NN2CC(=O)N(c3cc(Cl)cc(Cl)c3)CC2=O)cc1	0.36
Cn1c(-c2ccc(F)cc2)cnc1NCc1cccc(Cl)c1	2.8
CCOC(=O)N/N=C(\C)C(=O)OCC	-0.11
CC(C)C1C(=O)CC(c2ccccc2)NC1c1ccccc1 (configuration not stated)	0.45
O=C(O)c1ccc2c(c1)[C@@H]1C=CC[C@@H]1[C@H](c1ccccc1Br)N2	3.1*
COC(=O)c1cn(CCOc2ccccc2)c2ccccc12	3.1*
c1ccc2c(c1)nc1n2CN(CCCN2CCOCC2)CN1	1.2
O=C1/C(=C/c2cccs2)COC/C1=C\c1cccs1	4.2*
CCOc1cc(C2C(C(=O)OC3CCCCC3)=C(C)NC3=C2C(=O)CC(C)(C)C3)ccc1OC(C)=O (configuration not stated)	5.4*
CCc1nc(C)cn1S(=O)(=O)c1cc(C(C)C)c(C)cc1OC	-0.18
CCOC(=O)C1=C(C)NC2=C(C(=O)c3ccccc32)C1c1ccccc1 (configuration not stated)	-0.36
Cc1ccc(C2Nc3c(C)ccc(C(=O)O)c3C3C=CCC32)cc1 (configuration not stated)	3.3*
CCCCN(CCCC)C(=O)c1sc2nc(N3CCOCC3)c3c(c2c1N)CC(C)(C)OC3	-0.09
CCOC(=O)c1cc(CC)sc1NC(=S)Nc1cccc(Cl)c1	7.1*
Cc1ccc(-c2cc(Cc3cccs3)c(=O)[nH]n2)cc1	16
Cc1ccc(N=C(C#N)C2=C(O)c3ccccc3C2=O)cc1F	-0.88
NCC(c1ccccc1)c1c[nH]c2ccccc12 (configuration not stated)	-0.35
O=C1CSCN1Cc1c(Cl)cccc1Cl	0.28
CCCc1cc(=O)oc2cc(OCC(=O)OCC)ccc12	1.3
COc1ccc(C(C[N+](=O)[O-])Sc2cccc(N)c2)cc1 (configuration not stated)	-4.6
O=S(=O)(/N=C(\NNC(=S)Nc1cccc(C(F)(F)F)c1)N1CCCC1)c1ccccc1	-1.2
O=c1oc(-c2ccccc2Cl)nc2ccc(I)cc12	2.7
COC(=O)C1=C(C)Nc2nc3ccccc3n2C1c1cccc(Cl)c1 (configuration not stated)	0.62
COc1ccc(-c2ncnn2-c2sc3c(c2C#N)CCCC3)cc1OC	-5
SMILES	Dicer inh
O=C(COC(=O)c1cc(Cl)ccc1O)c1ccc(-c2ccccc2)cc1	6.1*
N#Cc1sc2nc3ccccc3n2c1N	0.34
Cc1cc(C)c2c(c1)NC(=O)C2(O)CC(=O)c1cccs1 (configuration not stated)	3.4*
Cc1c(Cl)cc(F)cc1S(=O)(=O)N1CC=C(c2ccccc2)CC1	0.88
C/C(=N\OS(C)(=O)=O)c1cc2cc([N+](=O)[O-])ccc2o1	-0.71
O=C(NCCCCO)OCC1c2ccccc2-c2ccccc21	-0.56
CC(C)(C)c1cc(CC(=O)O)c2c(c1)C(C)(C)CC2	0.03
COc1ccc2cc(-c3ccno3)ccc2c1	-1.3
COc1ccc(C2Oc3ccccc3C3CC(c4cc(OC)ccc4O)=NN32)c(OC)c1 (configuration not stated)	2.3
CCOc1ccc(/C(O)=C2\C(=O)C(=O)N(c3nccs3)C2c2ccc(OC)c(OC)c2)cc1 (configuration not stated)	3.6*
CCc1ccc(C2C(C#N)=C(C)NC3=C2C(=O)CCC3)cc1 (configuration not stated)	0.32
CC(C)OC(=O)C1C(=O)CC(C)(O)C(C(=O)OC(C)C)C1c1ccc(C(C)C)cc1 (configuration not stated)	-0.26
O=C(Nc1ccc(Cl)cc1)NN1CC(=O)N(c2ccccc2F)CC1=O	4.9*
S=C(N/N=C/c1cccnc1)NC1CC2CC1C1C=CCC21 (configuration not stated)	0.65
COc1ccc(-c2cc(-c3cc(OC)ccc3O)[nH]n2)cc1	8.1*
CCC(C)N1C(=O)N(C)C2NC(=O)NC21 (configuration not stated)	1.9
S=C(N/N=C/c1cccc2ccccc12)Nc1c(Cl)cccc1Cl	0.63
COc1ccc(-c2csc(Nc3cccnc3)n2)cc1	2.8
Clc1ccc2c(c1)NC(c1ccc3c(c1)OCO3)O2 (configuration not stated)	-0.86
CC(=O)Nc1sc2c(c1C#N)CCc1ccccc1-2	0.06
CC1=C(C(=O)OCC(C)C)C(c2ccc3c(c2)OCO3)C2=C(CC(c3ccccc3)CC2=O)N1 (configuration not stated)	0.61
CCc1c(C)nc(N2CCOCC2)[nH]c1=O	-0.93
CC(C)C[C@H](NC(=O)[C@@H](O)[C@H](N)Cc1ccccc1)C(=O)O	-4.4
Cn1c(=O)c2c(nc(N3CCCCC3)n2Cc2ccc(Cl)cc2)n(C)c1=O	0.07
O=C(COc1ccccc1O)NCc1ccccc1Cl	-0.98
SMILES	Dicer inh
CCC(=O)N1c2ccccc2C(N(C(=O)c2ccco2)c2ccccc2)CC1C (configuration not stated)	0.95
O=C(c1nn2c(c1Cl)NC(c1ccc(Br)cc1)CC2C(F)(F)F)N1CCCCC1 (configuration not stated)	-1.3
Cc1nc2ccccc2n1CCOc1ccccc1Cl	-0.03
CCN(CC)c1cccc(NC(C)=O)c1	1.8
CN1CCN(CCCN2C(=O)CSC2c2ccccc2)CC1 (configuration not stated)	0.68
CC1CCN(C(=O)c2nn3c(c2Cl)NC(c2ccco2)CC3C(F)(F)F)CC1 (configuration not stated)	4*

Compound activity deposited in PubChem by Center for Chemical Genomics, University of Michigan.
